This passage reports growth results from PubChem BioAssay (NCI).

This is part of a sample that, as a whole, favours compounds with a hit. Of some 83,000 tested, about 20% had one in any assay.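 A percent growth of 40 corresponds to 60% growth inhibition; 0 means no net growth; -100 means all cells died. Active threshold: below 10.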 Values without a mark were called inactive. Activity calls are given as the source filed them.

The test system of this assay is HCC-2998 colon. The assay can be described thus: NCI-60 one-dose screen, 48 h (100 = growth as untreated, 0 = no growth, -100 = all killed). As to conditions: 10 µM unless noted. The protocol: Growth inhibition of the HCC-2998 human tumor cell line is measured as a screen for anti-cancer activity. Cells are grown in 96 well plates and exposed to the test compound for 48 hours. Compounds are tested at a single concentration, which is 10^-5 M for most compounds. The reported endpoint is percent growth (GI% or GIPRCNT), where numbers from 0 - 100% represent growth inhibition, and numbers from -100% - 0 represent cell death. For example, a value of 40 represents 60% growth inhibition. A value of 0 means no net growth occurred over the course of the experiment. A value of -40 indicates 40% of cells at the beginning of the experiment died by the end of the experiment. A value of -100 means all cells are dead at the end of the experiment.
NCI-60 Human Tumor Cell Lines Screen was performed using the standard one-dose NCI protocol, which is described in more detail at https://dtp.cancer.gov/discovery_development/nci-60/default.htm.
Compounds with GIPRCNT values below 10 were considered active. Activity score was based on GIPRCNT using the following formula: […]
Score is 0 for GIPRCNT values of 100 or above, 50 for GIPRCNT values of 0, and 100 for GIPRCNT values of -100.
Consider `O=C(Nc1ccc(Br)cc1F)c1cc(Br)ccc1O`, for which the growth is 12.4%.
The figure for `Brc1c[n+](Cc2ccc3ccccc3c2)cn1Cc1ccc2ccccc2c1` is -28.5% (active); for `O=C(/C=C/c1cccc2ccccc12)c1ccc(NC(=O)c2ccccc2CN2C(=O)c3ccccc3C2=O)cc1` it is 109%.
With `C=CCNc1ccc2c3c(cccc13)C(=O)N(N1C(=O)c3cccc4cccc(c34)C1=O)C2=O` the figure was 107%.
`c1ccc2c(-c3nc(-c4c[nH]c5ccncc45)cs3)c[nH]c2c1`: the growth was -34.4% (active).
`Oc1ccc(-c2nc3ccc4[nH]ncc4c3c3c2CCCC3)c2cccnc12`: the growth was 5.08% (active).
With `O=C(Nc1ccc(Cl)cc1F)c1ccccc1O` the figure was 77.1%; with `Cc1ccc(-c2nn(C)c(=O)c3noc(-c4ccc(C)cc4)c23)cc1`, 70.8%; with `Cc1cccc2c3c(sc12)C(c1ccc(Cl)cc1)C(C#N)=C(N)O3` (stereo not given), 18.3%.
With `Cc1nc2ccccc2n1CC1C(=O)NC(=O)NC1=O` the figure was 127%.
On to `C/C(=N/NC(N)=S)c1sc(Nc2cccc(Cl)c2)nc1C`, for which the growth is 107%.
As to `Nc1nc(-c2cccc3ccccc23)cc2ccccc12`, the growth was -5.78% (active).
As for `C=C(C)[C@@H]1CC[C@]2(N=C=O)CC[C@]3(C)[C@H](CC[C@@H]4[C@@]5(C)Cc6c([nH]c7ccccc67)C(C)(C)[C@@H]5CC[C@]43C)[C@@H]12`, the growth was 98.4%.
On to `CCN(CC)S(=O)(=O)c1ccc(NC(=O)CSc2nnc(C)n2-c2ccccc2)cc1`, for which the growth was 109%.
`Cc1cccc2c3c(sc12)C(c1ccc(F)cc1)C(C#N)=C(N)O3` (stereo not given): the growth was 21.9%.
With `NS(=O)(=O)c1ccc(-n2nc(-c3ccc(Cl)cc3)c3ccccc3c2=O)cc1` the figure was 107%; with `N#Cc1ccc(NC(=O)c2sc3nc4c(cc3c2N)C(=O)CCC4)cc1`, 99.2%; with `Cc1ccc(/C=C2\Oc3ccc(O)c(O)c3C2=O)cc1`, 70.2%.
The figure for `COc1cc(OCc2cccc(-c3ccc(C(O)c4nccs4)cc3)c2C)cc(OC)c1CNCCNC(C)=O` (stereo not given) is 124%; for `COc1ccccc1/C=C1\Oc2cc(OCCN3CCC(Cc4ccccc4)CC3)ccc2C1=O` it is 37.9%.
The figure for `C[C@H](C(=O)Nc1ccc(S(N)(=O)=O)cc1)S(=O)(=O)c1ccccc1` is 111%.
Turning to `Cc1nc2ccccc2c(/C=C/c2ccccc2)c1C(=O)/C=C/c1ccc(C(F)(F)F)cc1`, the growth was -70.5% (active).
Take `COc1ccc2c(c1)c(-c1nn3cc(-c4cccs4)nc3s1)cn2C`: the growth is 98.9%.
In the case of `COc1ccc(-c2nn(C(=O)c3cc(OC)c(OC)c(OC)c3)c3cc(N)ccc23)cc1`, the growth is 25.1%.
With `CCOC(=O)C1=C(N)Oc2c(sc3c(C)cccc23)C1c1ccc(F)cc1` (stereo not given) the figure was 9.19% (active); with `FC(F)(F)c1cc(Nc2ccc3c(OCCCN4CCOCC4)cccc3n2)ccc1Cl`, 34.6%; with `O=C1CCC/C=C\C[C@H]2C=CC(=O)/C2=C/C[C@H](CCc2cccc(C(F)(F)F)c2)O1`, -74.4% (active).
With `CCC12CCC[N+]3([O-])CCC4(C(=Nc5ccccc54)C(O)(C(=O)OC)C1)C23` (stereo not given) the figure was 97.8%; with `CCOC(=O)Cn1c(=O)c2c(c3ccccc3n2C)n2nnc(-c3ccccc3)c12`, 109%.
`CC1=C(C)C(=O)C(Nc2cccc(C(=O)OC(C)(C)C)c2)=C(Br)C1=O`: the growth is 100%.
Take `N#C/C(=C\c1ccc(F)cc1)n1nc2cccc(F)c2n1`: the growth was 93.8%.
Turning to `CCCCOc1ccc(/C=N/NC(N)=S)cc1`, the growth is 79.7%.
The figure for `Oc1ccc(C#CCOc2ccccc2)cc1CNCCN(Cc1ccccn1)Cc1ccccn1` is 28.4%; for `CN1CCN(Cc2ccc(NC(=O)c3cncc(C#Cc4cnccc4C#N)c3)cc2C(F)(F)F)CC1` it is 50.8%.
With `COc1ccc(NC(=O)n2nc(/C=C\c3ccc(O)c(OC)c3)cc2/C=C\c2ccc(O)c(OC)c2)cc1` the figure was 74.9%; with `CNC(=O)c1[nH]cc(-c2ccccc2)c1-c1cc(OC)c2c(c1OC)OCO2`, 102%; with `O=C1c2cccc3cccc(c23)C(=O)N1N1C(=O)c2cccc3c(NC4CCCCC4)ccc(c23)C1=O`, 108%.
Consider `c1ccc2cc(C[n+]3ccn(CCCCCCn4cc[n+](Cc5ccc6ccccc6c5)c4)c3)ccc2c1`, for which the growth was 59.4%.
The figure for `Cc1nc2ccccc2c(/C=C/c2ccc(Cl)cc2)c1C(=O)/C=C/c1ccc(C(F)(F)F)cc1` is -81.3% (active).
With `CC1(C)C2CC1C1(/C=N/NC(N)=S)C(C2)C(C#N)(C#N)C1(C#N)C#N` (stereo not given) the figure was 94.1%.
